# Results as given in PubChem BioAssay (NCI).
# About 79,000 compounds went through this panel and 15% of them were active in at least one assay; those are over-represented in the sample as a whole. Values without a mark were called inactive. Activity calls are given as the source filed them. Cut-off read from the data, not from the text of the source: active = growth inhibition above about 70%; inactive = the rest.
# Test: NCI Yeast Anticancer Drug Screen. Data for the rad14 strain (AID 159);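 note: 0% = growth of vehicle-treated control cultures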
# Details: S. cerevisiae rad14 strain growth inhibition, active compounds read high
# Protocol: Growth inhibition of yeast strains with defined genetic alterations is measured as a screen for potential anti-cancer activity. Selected strains with alterations in DNA damage repair or cell cycle control were exposed to compounds and growth inhibition was measured relative to vehicle treated controls. The strain used in this assay is rad14
SMILES,growth inhibition (at 1.2 µM) [%],growth inhibition (at 3.7 µM) [%],growth inhibition (at 11.0 µM),growth inhibition (at 33.0 µM),growth inhibition (at 100.0 µM)
Cc1cc(C)c(NC(=S)NC(=O)c2ccccc2)cc1C,-40,-48,-40%,-16%,-9%
CC(=O)OC1CC2C(C)(C)C(=O)C=C[C@]2(C)C2CCC3(C)C(=CCC3[C@H](CO)C[C@H](O)C(=O)C(C)(C)O)[C@]12C (stereo not given in full),-42,-46,-29%,-5%,77% (active)
CNC(=O)OCc1c(COC(=O)NC)c2n(c1C)-c1ccc(OC)cc1CCC2,-36,-16,-23%,98% (active),100% (active)
CCN(CC)CCNc1ccc2ncn3c4cc(OC)c(OC)c(=O)c4c(O)c1c23,-1,0,5%,4%,8%
NC1CCCCC1N.Nc1c(N=Nc2ccc(-c3ccc(N=Nc4cc(S(=O)(=O)[O-])c5ccccc5c4N)cc3)cc2)cc(S(=O)(=O)[O-])c2ccccc12.[OH3+].[OH3+].[Pt+4],2,13,85% (active),94% (active),81% (active)
CCCC/C([O-])=C1/C(=O)N(c2ccccc2)N=C1C.CCCC/C([O-])=C1/C(=O)N(c2ccccc2)N=C1C.[Cu+2],0,0,-1%,-2%,-2%
CCCCCOC(=S)SC(=O)OCC,-5,-4,12%,42%,92% (active)
O=C(COC(=O)c1ccccc1)c1ccc(Br)cc1,16,18,30%,99% (active),98% (active)
